This note sets out measurements from PubChem BioAssay (Tox21).

SMILES strings stand for the structures. Results filed as inconclusive are left out. A number with no mark means an inactive call. Calls of active or inactive are those of the source. Calls come from the whole dose curve; as a rule, active = well fitted cell-killing curve with a large enough effect in the repeat runs; inconclusive = weak or mixed curves, or effect the other way; inactive = flat fitted curve, though single readings scatter.
% is set by controls: 0 for no effect and ±100 for the full control effect.

The first experiment can be described thus: cAMP Responsive Elements (CRE) small molecule antagonists, cell-based qHTS assay: qHTS cell viability counter screen (AID 2060913). Note: nearly all actives have a fitted effect of over 40% in size. Note: potency is the fitted concentration of half-maximal effect. Conditions: CRE-bla HEK293T viability, CellTiter-Glo luminescence, 5 h; series mostly up to 92.4 µM; viability change, negative = cytotoxic: at the top concentration. The method, boiled down:
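CRE-bla HEK293T cells (2,000/well, 18 h) given compound plus NKH477 0.25 uM final for 3 h at 37C; viability counter-screen by CellTiter-Glo luminescence in same wells after 30 min.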
(In qHTS, concentration-response curves come from the screen itself.)
Consider `C=Cc1ccc(OC(C)=O)cc1`, for which the “viability change, negative = cytotoxic” value is 2.84%.
For the compound `CCCOC(=O)c1ccccc1`, the Potency result is “inactive”.
The same measure, in the same setting: next, `CCCSc1ccc2nc(NC(=O)OC)[nH]c2c1`: “inactive”.
`CCCC1CCOC(C)S1` (stereo not given): the “viability change, negative = cytotoxic” value was -4.15%.
For `CN(C)CCOC1=Cc2ccccc2Sc2ccc(Cl)cc21`, the “viability change, negative = cytotoxic” value was -1.17% [at 42.5 µM].
On to `CCCCCCCCCCCO`, for which the Potency result is “inactive”.
Take `O=C(O)c1ccc2c(c1)C(=O)OC2=O`: the Potency result was “inactive”.
As for `O=CCCCC=O`, the Potency entry was “inactive”.
The same measure, in the same setting: next, `O=C(Oc1ccccc1)c1ccccc1O`: “inactive”.
As to `COc1ccc(/C=C/C(=O)c2ccc(OC)cc2OC)cc1`, the “viability change, negative = cytotoxic” value is 15.7% [at 42.5 µM].
As for `O=C(O)c1ccccc1C(=O)O`, the Potency entry was “inactive”.
`COCCc1ccc(OCC(O)CNC(C)C)cc1` (stereo not given): the Potency entry is “inactive”.
On to `CC(CSC(=O)c1ccccc1)C(=O)N1C[C@@H](Sc2ccccc2)C[C@H]1C(=O)O` (stereo not given in full), for which the viability change, negative = cytotoxic was 1.17% [at 18.9 µM].
Take `C[N+]1(C)CCC(OC(=O)C(O)(c2ccccc2)C2CCCC2)C1` (stereo not given): the “viability change, negative = cytotoxic” value is -3.95% [at 42.5 µM].
Same read-out and setting: the figure for `CC[C@@H](CO)NCCN[C@@H](CC)CO` is -0.674% [at 42.5 µM].
In the case of `CCCc1c(OCCCCc2nn[nH]n2)ccc(C(C)=O)c1O`, the Potency result was “inactive”.
As to `Cc1c[nH]c2ccccc12`, the “viability change, negative = cytotoxic” value was -1.53% [at 42.5 µM].
On the same count and under the same terms, the figure for `O=C(O)Cn1cnnn1` is -0.795% [at 42.5 µM].
As to `CCCCC/C=C/CC(=O)OC`, the “viability change, negative = cytotoxic” value is 4.25%.
The same measure, in the same setting: the figure for `CSc1nc(NC2CC2)nc(NC(C)(C)C)n1` is -10.2%.
Turning to `O=C(O)c1ccc([N+](=O)[O-])cc1`, the Potency result is “inactive”.
`CC(=O)OC1CCCCC1C(C)(C)C` (stereo not given): the “viability change, negative = cytotoxic” value is -1.49%.
`CC(=O)OCC(=O)[C@@]1(O)CCC2C3CCC4=CC(=O)CC[C@]4(C)C3[C@@H](O)C[C@@]21C` (stereo not given in full): the “viability change, negative = cytotoxic” value is -1.05% [at 42.5 µM].
Same read-out and setting: next, `O=C(O)Cc1csc(-c2ccc(Cl)cc2)n1`: -0.641% [at 42.5 µM].
For `O=Cc1ccccc1[N+](=O)[O-]`, the “viability change, negative = cytotoxic” value was 19.2%.
Same read-out and setting: next, `C=CCOC(=O)/C=C\C(=O)OCC=C`: 15.9%.
Still for that read-out and setting: the figure for `CC1(C)S[C@@H]2[C@H](NC(=O)C(c3ccccc3)S(=O)(=O)O)C(=O)N2[C@H]1C(=O)O` (stereo not given in full) is 1.77% [at 42.5 µM]; for `C[N+](C)(C)CCOC(=O)CCC(=O)OCC[N+](C)(C)C` it is -2.67% [at 42.5 µM].
Regarding `COC(=O)[C@H]1[C@H]2C[C@@H]3c4[nH]c5cc(OC)ccc5c4CCN3C[C@H]2C[C@@H](OC(=O)c2cc(OC)c(OC)c(OC)c2)[C@@H]1OC`, the Potency entry is “inactive”.
As for `CCCCCCCCCCC[C@@H](C[C@@H]1OC(=O)[C@H]1CCCCCC)OC(=O)[C@H](CC(C)C)NC=O`, the “viability change, negative = cytotoxic” value was 5.94% [at 42.5 µM].
As to `CCN(CCC#N)c1ccccc1`, the “viability change, negative = cytotoxic” value was -0.812%.
Same read-out and setting: the figure for `COc1cc(C(C)=O)ccc1OCCCN1CCC(c2noc3cc(F)ccc23)CC1` is -0.561% [at 42.5 µM].
Same read-out and setting: the figure for `CN1CCCC(n2nc(Cc3ccc(Cl)cc3)c3ccccc3c2=O)CC1` (stereo not given) is -1.4% [at 42.5 µM]; for `CCCCCCCCCCCCI` it is 4.04%.
In the case of `Oc1cc(Cl)cc(Cl)c1Cl`, the Potency is 55.8 µM (active).
With `CCCCCCC`, the “viability change, negative = cytotoxic” value was -0.372%.
As for `CCCC(C)c1ccccc1O` (stereo not given), the “viability change, negative = cytotoxic” value is -12.3%.
Same read-out and setting: next, `CCOC(=O)C1=NOC(c2ccccc2)(c2ccccc2)C1`: 1.1%; `CC(C)(C)C1(CCc2ccc(Cl)cc2)CO1` (stereo not given): 6.04%.
Turning to `CCNc1ccccc1`, the Potency result was “inactive”.

The next experiment is described as follows: cAMP Responsive Elements (CRE) small molecule agonists, cell-based qHTS assay: qHTS cell viability counter screen (AID 2060914).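 Note: viability read after 3 h of compound exposure; nearly all actives have a fitted effect of over 50% in size.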 Conditions: CRE-bla HEK293T viability, CellTiter-Glo luminescence, 5 h; series mostly up to 92.4 µM; activity change, negative = cytotoxicity: at the top concentration. The gist of the method:
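Cytotoxicity counter screen multiplexed with the CRE-bla reporter assay in HEK 293T cells: 3 h compound exposure at 37 °C, followed by CellTiter-Glo luminescence measured in the same wells.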
Turning to `C=Cc1ccc(OC(C)=O)cc1`, the “activity change, negative = cytotoxicity” value is 10.5%.
For the compound `CCCOC(=O)c1ccccc1`, the Potency result was “inactive”.
As for `CCCSc1ccc2nc(NC(=O)OC)[nH]c2c1`, the Potency entry was “inactive”.
With `CCCC1CCOC(C)S1` (stereo not given), the “activity change, negative = cytotoxicity” value is 1.58%.
Same read-out and setting: the figure for `CN(C)CCOC1=Cc2ccccc2Sc2ccc(Cl)cc21` is 13.3% [at 42.5 µM].
`CCCCCCCCCCCO`: the Potency entry is “inactive”.
The same measure, in the same setting: next, `O=C(O)c1ccc2c(c1)C(=O)OC2=O`: “inactive”; `O=CCCCC=O`: “inactive”; `O=C(Oc1ccccc1)c1ccccc1O`: “inactive”.
Consider `COc1ccc(/C=C/C(=O)c2ccc(OC)cc2OC)cc1`, for which the “activity change, negative = cytotoxicity” value is 11.7% [at 42.5 µM].
Turning to `O=C(O)c1ccccc1C(=O)O`, the Potency entry was “inactive”.
In the case of `COCCc1ccc(OCC(O)CNC(C)C)cc1` (stereo not given), the Potency result was “inactive”.
For `CC(CSC(=O)c1ccccc1)C(=O)N1C[C@@H](Sc2ccccc2)C[C@H]1C(=O)O` (stereo not given in full), the activity change, negative = cytotoxicity was -0.289% [at 18.9 µM].
On the same count and under the same terms, the figure for `C[N+]1(C)CCC(OC(=O)C(O)(c2ccccc2)C2CCCC2)C1` (stereo not given) is 4.92% [at 42.5 µM]; for `CC[C@@H](CO)NCCN[C@@H](CC)CO` it is -2.55% [at 42.5 µM].
`CCCc1c(OCCCCc2nn[nH]n2)ccc(C(C)=O)c1O`: the Potency result was “inactive”.
`Cc1c[nH]c2ccccc12`: the “activity change, negative = cytotoxicity” value was 15.2% [at 42.5 µM].
Same read-out and setting: next, `O=C(O)Cn1cnnn1`: 2.16% [at 42.5 µM].
Still for that read-out and setting: next, `CCCCC/C=C/CC(=O)OC`: 8.47%; `CSc1nc(NC2CC2)nc(NC(C)(C)C)n1`: -17.5%.
For `O=C(O)c1ccc([N+](=O)[O-])cc1`, the Potency result is “inactive”.
As to `CC(=O)OC1CCCCC1C(C)(C)C` (stereo not given), the “activity change, negative = cytotoxicity” value was 2.77%.
Still for that read-out and setting: next, `CC(=O)OCC(=O)[C@@]1(O)CCC2C3CCC4=CC(=O)CC[C@]4(C)C3[C@@H](O)C[C@@]21C` (stereo not given in full): 8.64% [at 42.5 µM]; `O=C(O)Cc1csc(-c2ccc(Cl)cc2)n1`: 0.614% [at 42.5 µM]; `O=Cc1ccccc1[N+](=O)[O-]`: 4.63%.
Still for that read-out and setting: the figure for `C=CCOC(=O)/C=C\C(=O)OCC=C` is 2.29%; for `CC1(C)S[C@@H]2[C@H](NC(=O)C(c3ccccc3)S(=O)(=O)O)C(=O)N2[C@H]1C(=O)O` (stereo not given in full) it is -3.05% [at 42.5 µM]; for `C[N+](C)(C)CCOC(=O)CCC(=O)OCC[N+](C)(C)C` it is 0.724% [at 42.5 µM].
With `COC(=O)[C@H]1[C@H]2C[C@@H]3c4[nH]c5cc(OC)ccc5c4CCN3C[C@H]2C[C@@H](OC(=O)c2cc(OC)c(OC)c(OC)c2)[C@@H]1OC`, the Potency entry was “inactive”.
With `CCCCCCCCCCC[C@@H](C[C@@H]1OC(=O)[C@H]1CCCCCC)OC(=O)[C@H](CC(C)C)NC=O`, the “activity change, negative = cytotoxicity” value was 4.44% [at 42.5 µM].
Same read-out and setting: next, `CCN(CCC#N)c1ccccc1`: -8.54%; `COc1cc(C(C)=O)ccc1OCCCN1CCC(c2noc3cc(F)ccc23)CC1`: 10.8% [at 42.5 µM]; `CN1CCCC(n2nc(Cc3ccc(Cl)cc3)c3ccccc3c2=O)CC1` (stereo not given): 9.86% [at 42.5 µM].
On the same count and under the same terms, the figure for `CCCCCCCCCCCCI` is -2.67%; for `Oc1cc(Cl)cc(Cl)c1Cl` it is 15.1%; for `CCCCCCC` it is -6.11%.
Regarding `CCCC(C)c1ccccc1O` (stereo not given), the “activity change, negative = cytotoxicity” value was -16%.
As for `CCOC(=O)C1=NOC(c2ccccc2)(c2ccccc2)C1`, the “activity change, negative = cytotoxicity” value was -5.13%.
Still for that read-out and setting: the figure for `CC(C)(C)C1(CCc2ccc(Cl)cc2)CO1` (stereo not given) is -0.633%.
Regarding `CCNc1ccccc1`, the “activity change, negative = cytotoxicity” value was 4.24%.
